Assay results published in PubChem BioAssay (EPA / NIEHS).
Values joined by “and” are separate entries in the source; they are usually repeats but may differ in a detail not shown here. Identical values can stand only once. Records with an inconclusive call do not appear. Some compounds were tested as several samples or in several runs, with calls that do not always agree. Active and inactive are the calls of the source. The calls were made as follows: active = hit-call score of the fitted dose curve at least 0.9, where 1 is the maximum; inconclusive = response in the unintended direction; inactive = score below 0.9.

Test: CCTE_Shafer_MEA_dev_active_electrodes_number: CCTE's Neural Network Formation Assay for Number of Active Electrodes, Shafer Lab (AID 2284040);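 as to AC50: potency for loss of active electrodes versus DMSO so lower counts are hits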
Description: CCTE_Shafer_MEA_dev assay is conducted using Axion Biosystems 48 well microelectrode array (MEA) plates and Maestro recording system. Each well of the MEA plate contains a grid of 16 microelectrodes embedded in the culture surface. Electrically active cells, such as neurons, can be cultured over the electrodes, and electrical activity in these cells can be recorded extracellularly. The spontaneous firing of neurons is captured from each electrode on a microsecond timescale providing both temporally and spatially precise data. […] The CCTE_Shafer_MEA_dev assay uses primary cultures of rat cortical neurons. Recordings are made on days post-plating 5, 7, 9 and 12. As these cultures mature over time, neural networks develop functional activity and form cohesive networks in which electrical activity can be highly coordinated. CCTE_Shafer_MEA_dev_active_electrodes_number is 1 of 19 assay components of the CCTE_Shafer_MEA_dev assay. It measures the number of electrodes in a well with a mean firing rate of at least 5 spikes (action potential firings) per minute during a recording in a microelectrode array (MEA) using Axion Biosystems Maestro 768 channel amplifier with the AxIS adaptive spike detector. To collapse across multiple recordings made on days post-plating 5, 7, 9 and 12, the trapezoidal area-under-the-curve of the component is calculated.Data from the assay component CCTE_Shafer_MEA_dev_active_electrodes_number was analyzed into 1 assay endpoint. This assay endpoint, CCTE_Shafer_MEA_dev_active_electrodes_number, was analyzed in the negative analysis fitting direction relative to DMSO as the negative control and baseline of activity. Using a type of functional reporter, gain or loss-of-signal activity can be used to understand electrical activity.
On the day prior to culture, each well was coated thoroughly with 150 uL of 0.05% polyethyleneimine (PEI, Sigma Cat P3143) in 50 mM HEPES (Sigma Cat H7523) at a pH of 8. The plate was incubated at 37C for one hour. PEI was rinsed out with 500 uL of sterile water three times. Plates were stored at 4C until the day of culture. This culture was plated at a seeding density of 1.5 x 10^5 cells/well on a 48-well MEA plate, prepared as described above. Cells were administered via a 25 uL media/laminin ([…]; Sigma Cat L2020-1MG) drop directly onto the microelectrode array, as adding the cells with the laminin results in better attachment than pre-coating with laminin. After 2 hours, an additional 475 uL of cortical media was added and the cells returned to the incubator. Exposure starts at day 0 of plating and is continued over twelve days of network development until the experiment is terminated. Cells are fed with fresh medium on DIV 5 and 9, following the recordings on those days. The entire volume of media in the well is exchanged and any vehicle or compound treatment is renewed. Complete details are found in OP-NHEERL/ISTD/SBB/TJS/2015-03-r0 (available on request, email shafer.tim@epa.gov). Measurement of the electrical activity is non-invasive, and recordings can be made from the same plate over multiple different days of the culture. In cortical neurons, this allows for the measurement of extracellular action potentials over the period during which networks form in the MEA plate.
In the case of `CCCSP(=O)(OCC)Oc1ccc(Br)cc1Cl` (configuration not stated), the outcome is reported as “inactive”. For `C=C(C)[C@H]1Cc2c(ccc3c2O[C@@H]2COc4cc(OC)c(OC)cc4[C@@H]2C3=O)O1`, the AC50 was 25.2 nM (active) and 14.1 nM (active). With `CC(Oc1cccc(Cl)c1)C(=O)O` (configuration not stated) the outcome was “inactive”. For `CC[C@H](C)[C@H]1O[C@]2(C=C[C@@H]1C)C[C@@H]1C[C@@H](C/C=C(\C)[C@@H](O[C@H]3C[C@H](OC)[C@@H](O[C@H]4C[C@H](OC)[C@@H](NC)[C@H](C)O4)[C@H](C)O3)[C@@H](C)/C=C/C=C3\CO[C@@H]4[C@H](O)C(C)=C[C@@H](C(=O)O1)[C@]34O)O2`, the AC50 was 55 nM (active) and 4.37 nM (active). In the case of `CC(C)=CC1C(C(=O)OCN2C(=O)C3=C(CCCC3)C2=O)C1(C)C` (configuration not stated), the outcome is reported as “inactive”. For `CCOP(=O)(OCC)Oc1cc(C)nc(C(C)C)n1`, the outcome was “inactive”. With `C[Si](Cn1cncn1)(c1ccc(F)cc1)c1ccc(F)cc1` the AC50 was 4.26 µM (active). For `CCCSP(=O)(OCC)SCCC`, the AC50 was 27.9 µM (active) and 50.5 µM (active). For `CCOP(=S)(OCC)Oc1ccc2c(C)c(Cl)c(=O)oc2c1`, the AC50 was 65.8 µM (active). For `CC(C)N(C(=O)SCC(Cl)=C(Cl)Cl)C(C)C`, the AC50 was 27 µM (active). In the case of `CCOP(=S)(OCC)OC(Cl)C(Cl)(Cl)Cl` (configuration not stated), the AC50 is reported as 50 µM (active) and 22.9 µM (active). With `CCOP(=S)(OCC)Oc1ccc([N+](=O)[O-])cc1` the outcome was “inactive”. For `CC(C)[C@H](C(=O)O[C@H](C#N)c1cccc(Oc2ccccc2)c1)c1ccc(Cl)cc1`, the AC50 was 14.6 µM (active). For `C[N+]1(C)CCCCC1`, the AC50 was 15 µM (active). In the case of `O=[N+]([O-])c1cc(C(F)(F)F)c(Cl)c([N+](=O)[O-])c1Nc1ncc(C(F)(F)F)cc1Cl`, the AC50 is reported as 0.905 µM (active). With `CSC1=N[C@@](C)(c2ccccc2)C(=O)N1Nc1ccccc1` the outcome was “inactive”. For `COP(=O)(OC)OC(Br)C(Cl)(Cl)Br` (configuration not stated), the AC50 was 7.62 µM (active) and 14.8 µM (active). In the case of `S=C1NCCN1`, the AC50 is reported as 3.82 µM (active). In the case of `CN1COCN(Cc2cnc(Cl)s2)C1=N[N+](=O)[O-]`, the outcome is reported as “inactive”. With `C#CCC1=C(C)C(OC(=O)C2C(C=C(C)C)C2(C)C)CC1=O` (configuration not stated) the outcome was “inactive”. With `CCOP(=O)(SC(C)CC)N1CCSC1=O` (configuration not stated) the outcome was “inactive”. With `CCOP(=S)(OCC)Oc1cc(C)nc(C(C)C)n1` the AC50 was 75.9 µM (active). In the case of `CC(=NC#N)N(C)Cc1ccc(Cl)nc1`, the outcome is reported as “inactive”. For `CCOP(=S)(OCC)SCCSCC`, the outcome was “inactive”. In the case of `COP(=O)(OC)C(O)C(Cl)(Cl)Cl` (configuration not stated), the AC50 is reported as 11.6 µM (active). For `CCOP(=O)(NC(C)C)Oc1ccc(SC)c(C)c1` (configuration not stated), the outcome was “inactive” and the AC50 was 33.4 µM (active). In the case of `COP(=O)(NC(C)=O)SC` (configuration not stated), the outcome is reported as “inactive”. For `CN(C)[C@@H]1C(=O)C(C(N)=O)=C(O)[C@@]2(O)C(=O)C3=C(O)c4c(O)cccc4[C@@](C)(O)[C@H]3[C@H](O)[C@@H]12`, the AC50 was 50 µM (active). With `CON=C(C(=O)OC)c1ccccc1CON=C(C)c1cccc(C(F)(F)F)c1` the AC50 was 775 nM (active) and 838 nM (active). With `CCCCSP(=O)(SCCCC)SCCCC` the AC50 was 34.3 µM (active) and 15.2 µM (active). For `CCOP(=S)(Oc1cnc(C(C)(C)C)nc1)OC(C)C` (configuration not stated), the AC50 was 93.2 µM (active) and 14.9 µM (active).
